Drawing on article PMC7862700, “An all-to-all approach to the identification of sequence-specific readers for epigenetic DNA modifications on cytosine”, this text covers binding signal for 1 sequence.

Holding throughout (test): DAPPL (digital affinity profiling via proximity ligation, sequencing); 10 mM Tris-HCl pH 7.5, 50 mM NaCl, 1 mM DTT, 4% glycerol, room temperature, 30 min; GST-TFs on glutathione beads, 16-mer random dsDNA library, 0.1% formaldehyde crosslink after washing; high values mean tight binding
One assay deals with T1, FLI1 (Homo sapiens, UniProt Q01543 1-452).
T1 sequence: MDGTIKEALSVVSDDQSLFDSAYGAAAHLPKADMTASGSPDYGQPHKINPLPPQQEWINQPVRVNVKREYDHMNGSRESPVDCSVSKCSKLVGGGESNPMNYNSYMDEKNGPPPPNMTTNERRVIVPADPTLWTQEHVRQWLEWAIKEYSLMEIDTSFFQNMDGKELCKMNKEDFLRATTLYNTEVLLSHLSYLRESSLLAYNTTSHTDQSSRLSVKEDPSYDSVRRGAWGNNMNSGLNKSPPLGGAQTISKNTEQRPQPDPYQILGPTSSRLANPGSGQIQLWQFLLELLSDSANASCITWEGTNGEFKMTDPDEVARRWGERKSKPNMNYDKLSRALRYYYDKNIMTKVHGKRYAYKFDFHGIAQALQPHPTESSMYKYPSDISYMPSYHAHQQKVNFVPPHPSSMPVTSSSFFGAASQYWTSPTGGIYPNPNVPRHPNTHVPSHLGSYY
The following applies: protein: recombinant; tags: N-terminal GST; dsDNA, one strand shown. Put shortly:
(§1)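 Sequencing on an Illumina NextSeq500 followed washing, crosslinking with 0.1% formaldehyde, proximity ligation (BsaI/T4 ligase, 1 h, 37 °C) and PCR amplification of pools that had been incubated for 30 min at room temperature with 200 nmole of a random double-stranded 16-mer DNA library in Tris/NaCl/DTT/glycerol buffer. Each pool held DNA-barcoded human transcription factors, expressed in yeast as GST fusions and captured on glutathione beads, plus a tag-only sample. Binding signal is a hexamer's read frequency for a factor divided by its frequency in the tag-only sample.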

The target of another assay is T2, ELK1 (Homo sapiens, UniProt P19419 1-428).
T2 sequence: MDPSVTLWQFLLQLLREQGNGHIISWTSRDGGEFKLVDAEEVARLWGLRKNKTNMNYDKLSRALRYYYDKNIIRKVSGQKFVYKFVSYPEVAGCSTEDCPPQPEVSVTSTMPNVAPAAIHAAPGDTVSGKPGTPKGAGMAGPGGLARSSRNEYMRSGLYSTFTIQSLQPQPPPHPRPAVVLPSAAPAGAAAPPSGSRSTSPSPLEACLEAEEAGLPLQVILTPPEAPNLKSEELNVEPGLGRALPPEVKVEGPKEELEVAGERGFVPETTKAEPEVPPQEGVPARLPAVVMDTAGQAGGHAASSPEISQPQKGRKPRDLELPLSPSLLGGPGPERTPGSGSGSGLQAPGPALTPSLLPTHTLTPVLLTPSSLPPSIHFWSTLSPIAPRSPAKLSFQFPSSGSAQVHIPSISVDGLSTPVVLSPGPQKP
The note with it: protein: recombinant; tags: N-terminal GST; dsDNA, one strand shown. Put shortly: as §1

In the next assay the target is T3, GABPA (Homo sapiens, UniProt Q06546 1-454).
T3 sequence: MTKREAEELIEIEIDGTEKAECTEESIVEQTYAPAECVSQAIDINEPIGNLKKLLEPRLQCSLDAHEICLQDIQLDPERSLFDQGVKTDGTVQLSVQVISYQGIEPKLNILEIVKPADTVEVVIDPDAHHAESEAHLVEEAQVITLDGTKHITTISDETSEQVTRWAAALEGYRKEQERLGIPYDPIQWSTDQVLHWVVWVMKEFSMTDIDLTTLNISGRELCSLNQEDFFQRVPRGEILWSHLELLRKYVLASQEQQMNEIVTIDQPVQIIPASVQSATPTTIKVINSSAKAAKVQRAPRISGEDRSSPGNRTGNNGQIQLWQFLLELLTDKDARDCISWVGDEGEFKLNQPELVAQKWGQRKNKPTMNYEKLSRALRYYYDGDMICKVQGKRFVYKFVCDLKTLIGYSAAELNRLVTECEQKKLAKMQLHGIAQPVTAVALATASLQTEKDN
The following applies: protein: recombinant; tags: N-terminal GST; dsDNA, one strand shown. The method, boiled down:
as §1

In a further assay the target is T4, ERG (Homo sapiens, UniProt P11308 1-479).
T4 sequence: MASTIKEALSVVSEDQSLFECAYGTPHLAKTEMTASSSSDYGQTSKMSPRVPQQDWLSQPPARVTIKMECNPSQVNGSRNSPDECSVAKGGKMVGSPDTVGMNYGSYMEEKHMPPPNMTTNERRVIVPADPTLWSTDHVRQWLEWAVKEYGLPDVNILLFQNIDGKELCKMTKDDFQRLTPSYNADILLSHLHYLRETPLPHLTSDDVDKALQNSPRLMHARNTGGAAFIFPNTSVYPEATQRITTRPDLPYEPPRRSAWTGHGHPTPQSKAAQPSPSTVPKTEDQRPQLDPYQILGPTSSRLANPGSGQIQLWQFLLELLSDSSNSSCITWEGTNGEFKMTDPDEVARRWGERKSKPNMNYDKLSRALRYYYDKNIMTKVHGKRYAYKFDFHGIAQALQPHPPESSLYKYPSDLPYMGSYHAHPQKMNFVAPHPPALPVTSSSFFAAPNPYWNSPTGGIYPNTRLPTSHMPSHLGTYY
The following applies: protein: recombinant; tags: N-terminal GST; dsDNA, one strand shown. The method, boiled down:
as §1

The target of a further assay is ELF1 (Homo sapiens, UniProt P32519 1-619). The note with it: protein: recombinant; tags: N-terminal GST; dsDNA, one strand shown. The method, boiled down: as §1
The target of the next assay is T5, EHF (Homo sapiens, UniProt Q9NZC4 1-300).
T5 sequence: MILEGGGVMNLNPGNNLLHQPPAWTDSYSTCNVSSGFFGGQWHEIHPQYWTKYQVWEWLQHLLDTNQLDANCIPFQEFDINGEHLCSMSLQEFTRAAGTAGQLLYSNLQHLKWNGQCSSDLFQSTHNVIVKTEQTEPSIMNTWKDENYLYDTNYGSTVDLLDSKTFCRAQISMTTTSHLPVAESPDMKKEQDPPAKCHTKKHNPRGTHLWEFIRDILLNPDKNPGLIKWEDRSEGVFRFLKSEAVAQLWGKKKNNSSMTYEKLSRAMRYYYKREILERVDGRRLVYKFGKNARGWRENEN
The note with it: protein: recombinant; tags: N-terminal GST; dsDNA, one strand shown. Put shortly: as §1

A further assay deals with SPIB (Homo sapiens, UniProt Q01892 1-262). The following applies: protein: recombinant; tags: N-terminal GST; dsDNA, one strand shown. Put shortly:
as §1

The next assay has as its target T6, ELK3 (Homo sapiens, UniProt P41970 1-407).
T6 sequence: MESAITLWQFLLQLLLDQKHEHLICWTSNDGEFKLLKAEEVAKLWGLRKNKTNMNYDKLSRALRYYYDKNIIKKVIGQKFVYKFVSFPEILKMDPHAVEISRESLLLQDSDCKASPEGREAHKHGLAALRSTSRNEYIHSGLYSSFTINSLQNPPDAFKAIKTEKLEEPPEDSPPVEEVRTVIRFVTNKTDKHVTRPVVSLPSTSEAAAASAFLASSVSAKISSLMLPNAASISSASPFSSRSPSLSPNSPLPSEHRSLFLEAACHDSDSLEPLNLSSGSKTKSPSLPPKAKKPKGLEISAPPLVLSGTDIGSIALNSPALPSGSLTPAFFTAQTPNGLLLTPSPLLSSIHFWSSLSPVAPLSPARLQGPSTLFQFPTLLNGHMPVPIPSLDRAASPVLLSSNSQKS
The note with it: protein: recombinant; tags: N-terminal GST; dsDNA, one strand shown. Put shortly:
as §1

The target of the next assay is T7, FEV (Homo sapiens, UniProt Q99581 1-238).
T7 sequence: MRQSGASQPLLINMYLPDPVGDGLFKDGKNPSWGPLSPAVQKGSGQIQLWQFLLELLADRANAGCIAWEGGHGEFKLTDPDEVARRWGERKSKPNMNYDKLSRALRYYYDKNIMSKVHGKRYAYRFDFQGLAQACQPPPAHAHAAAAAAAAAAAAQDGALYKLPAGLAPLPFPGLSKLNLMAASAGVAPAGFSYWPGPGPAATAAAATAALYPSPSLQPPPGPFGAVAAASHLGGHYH
The note with it: protein: recombinant; tags: N-terminal GST; dsDNA, one strand shown. The method, boiled down:
as §1

The target of a further assay is ETV5 (Homo sapiens, UniProt P41161 1-510). The note with it: protein: recombinant; tags: N-terminal GST; dsDNA, one strand shown. The method, boiled down:
as §1

Another assay deals with HSF1 (Homo sapiens, UniProt Q00613 1-529). The following applies: protein: recombinant; tags: N-terminal GST; chain copies: 3; dsDNA, one strand shown. The method, boiled down: as §1
The next assay addresses T8, SPIC (Homo sapiens, UniProt Q8N5J4 1-248).
T8 sequence: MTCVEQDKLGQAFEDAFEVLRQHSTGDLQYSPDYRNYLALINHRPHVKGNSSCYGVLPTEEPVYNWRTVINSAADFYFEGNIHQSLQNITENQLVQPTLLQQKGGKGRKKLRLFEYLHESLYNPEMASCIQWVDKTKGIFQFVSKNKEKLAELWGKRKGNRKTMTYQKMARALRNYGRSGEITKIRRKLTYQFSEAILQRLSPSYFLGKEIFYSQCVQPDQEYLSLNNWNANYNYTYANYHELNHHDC
The following applies: protein: recombinant; tags: N-terminal GST; dsDNA, one strand shown. The method, boiled down: as §1

The target in another assay is ELF4 (Homo sapiens, UniProt Q99607 1-663). The note with it: protein: recombinant; tags: N-terminal GST; dsDNA, one strand shown. Put shortly:
as §1

For the next assay, the target named is T9, ELK4 (Homo sapiens, UniProt P28324-2 1-405).
T9 sequence: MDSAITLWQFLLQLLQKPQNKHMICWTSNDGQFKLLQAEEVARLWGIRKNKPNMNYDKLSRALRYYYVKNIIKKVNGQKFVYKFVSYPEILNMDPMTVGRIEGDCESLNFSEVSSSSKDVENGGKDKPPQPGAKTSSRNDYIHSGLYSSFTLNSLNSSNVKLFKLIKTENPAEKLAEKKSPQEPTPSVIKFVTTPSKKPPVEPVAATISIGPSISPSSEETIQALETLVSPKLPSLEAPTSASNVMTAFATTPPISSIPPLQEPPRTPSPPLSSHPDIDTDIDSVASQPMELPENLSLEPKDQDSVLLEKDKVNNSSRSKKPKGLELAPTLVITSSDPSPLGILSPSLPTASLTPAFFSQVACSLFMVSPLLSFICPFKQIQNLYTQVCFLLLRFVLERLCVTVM
The following applies: protein: recombinant; tags: N-terminal GST; dsDNA, one strand shown. The method, boiled down: as §1

The target in a further assay is T10, ETV2 (Homo sapiens, UniProt O00321 1-342).
T10 sequence: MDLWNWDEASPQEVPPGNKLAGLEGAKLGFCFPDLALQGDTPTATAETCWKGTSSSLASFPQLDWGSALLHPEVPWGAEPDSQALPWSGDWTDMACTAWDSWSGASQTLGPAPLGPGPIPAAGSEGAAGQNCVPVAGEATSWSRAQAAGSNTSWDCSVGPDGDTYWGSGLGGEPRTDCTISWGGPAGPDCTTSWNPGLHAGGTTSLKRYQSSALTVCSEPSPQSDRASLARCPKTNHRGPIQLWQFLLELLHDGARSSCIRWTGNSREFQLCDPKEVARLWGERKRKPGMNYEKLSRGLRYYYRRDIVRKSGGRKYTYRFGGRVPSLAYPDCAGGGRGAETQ
The following applies: protein: recombinant; tags: N-terminal GST; dsDNA, one strand shown. Put shortly:
as §1

The target in a further assay is T11, ELF3 (Homo sapiens, UniProt P78545 1-371).
T11 sequence: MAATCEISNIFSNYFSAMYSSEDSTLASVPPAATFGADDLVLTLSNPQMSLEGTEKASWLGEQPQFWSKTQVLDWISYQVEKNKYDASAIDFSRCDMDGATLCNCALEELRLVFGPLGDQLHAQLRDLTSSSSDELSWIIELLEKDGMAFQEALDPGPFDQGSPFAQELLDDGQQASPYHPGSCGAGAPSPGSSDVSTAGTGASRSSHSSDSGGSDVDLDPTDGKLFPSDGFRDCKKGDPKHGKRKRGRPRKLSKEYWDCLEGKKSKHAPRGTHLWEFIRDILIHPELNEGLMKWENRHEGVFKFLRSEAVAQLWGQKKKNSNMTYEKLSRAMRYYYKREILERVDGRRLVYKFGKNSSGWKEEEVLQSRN
The note with it: protein: recombinant; tags: N-terminal GST; dsDNA, one strand shown. Put shortly:
as §1

The next assay deals with CRX (Homo sapiens, UniProt O43186 1-299). The note with it: protein: recombinant; tags: N-terminal GST; dsDNA, one strand shown. The method, boiled down: as §1
In another assay the target is ETV1 (Homo sapiens, UniProt P50549 1-477). The following applies: protein: recombinant; tags: N-terminal GST; dsDNA, one strand shown. Put shortly: as §1
ETV1, sequence (P50549 whole entry): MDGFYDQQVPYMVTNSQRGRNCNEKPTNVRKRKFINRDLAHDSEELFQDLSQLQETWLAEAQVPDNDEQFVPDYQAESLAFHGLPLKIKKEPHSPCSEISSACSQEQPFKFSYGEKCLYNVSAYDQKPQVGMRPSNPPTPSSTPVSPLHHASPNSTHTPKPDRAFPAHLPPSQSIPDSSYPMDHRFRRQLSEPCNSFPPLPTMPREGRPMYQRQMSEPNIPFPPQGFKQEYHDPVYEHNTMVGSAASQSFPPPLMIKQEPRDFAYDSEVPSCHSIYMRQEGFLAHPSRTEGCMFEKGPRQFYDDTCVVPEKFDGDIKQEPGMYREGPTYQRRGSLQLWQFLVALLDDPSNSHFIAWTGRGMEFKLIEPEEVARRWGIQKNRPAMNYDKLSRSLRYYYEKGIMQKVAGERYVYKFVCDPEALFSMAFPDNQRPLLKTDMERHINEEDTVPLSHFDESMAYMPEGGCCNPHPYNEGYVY

CRX, sequence (O43186 whole entry): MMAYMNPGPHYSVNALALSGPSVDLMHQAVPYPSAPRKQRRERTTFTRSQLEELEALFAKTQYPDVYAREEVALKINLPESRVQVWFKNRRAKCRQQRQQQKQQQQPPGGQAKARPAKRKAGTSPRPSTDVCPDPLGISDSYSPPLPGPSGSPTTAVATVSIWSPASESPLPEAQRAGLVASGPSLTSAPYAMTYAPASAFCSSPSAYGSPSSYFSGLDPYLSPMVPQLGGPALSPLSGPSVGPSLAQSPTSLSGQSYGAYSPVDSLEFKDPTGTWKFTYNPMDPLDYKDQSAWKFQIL
ELF1, sequence (P32519 whole entry): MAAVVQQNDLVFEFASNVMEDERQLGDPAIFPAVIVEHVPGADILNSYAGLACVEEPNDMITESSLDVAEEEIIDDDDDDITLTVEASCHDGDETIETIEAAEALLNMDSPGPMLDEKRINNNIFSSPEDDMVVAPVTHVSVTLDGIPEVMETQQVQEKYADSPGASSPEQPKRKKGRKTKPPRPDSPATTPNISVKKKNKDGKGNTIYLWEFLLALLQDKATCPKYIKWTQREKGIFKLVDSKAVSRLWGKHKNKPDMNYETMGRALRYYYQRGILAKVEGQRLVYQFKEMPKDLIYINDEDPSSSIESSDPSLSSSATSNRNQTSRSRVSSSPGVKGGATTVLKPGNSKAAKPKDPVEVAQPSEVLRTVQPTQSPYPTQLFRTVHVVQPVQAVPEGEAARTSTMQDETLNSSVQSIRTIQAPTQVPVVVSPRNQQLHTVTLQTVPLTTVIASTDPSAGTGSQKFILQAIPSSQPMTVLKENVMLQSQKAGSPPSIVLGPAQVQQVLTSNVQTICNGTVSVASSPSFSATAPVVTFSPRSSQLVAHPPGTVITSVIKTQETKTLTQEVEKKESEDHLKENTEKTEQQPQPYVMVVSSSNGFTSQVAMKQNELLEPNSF
ELF4, sequence (Q99607 whole entry): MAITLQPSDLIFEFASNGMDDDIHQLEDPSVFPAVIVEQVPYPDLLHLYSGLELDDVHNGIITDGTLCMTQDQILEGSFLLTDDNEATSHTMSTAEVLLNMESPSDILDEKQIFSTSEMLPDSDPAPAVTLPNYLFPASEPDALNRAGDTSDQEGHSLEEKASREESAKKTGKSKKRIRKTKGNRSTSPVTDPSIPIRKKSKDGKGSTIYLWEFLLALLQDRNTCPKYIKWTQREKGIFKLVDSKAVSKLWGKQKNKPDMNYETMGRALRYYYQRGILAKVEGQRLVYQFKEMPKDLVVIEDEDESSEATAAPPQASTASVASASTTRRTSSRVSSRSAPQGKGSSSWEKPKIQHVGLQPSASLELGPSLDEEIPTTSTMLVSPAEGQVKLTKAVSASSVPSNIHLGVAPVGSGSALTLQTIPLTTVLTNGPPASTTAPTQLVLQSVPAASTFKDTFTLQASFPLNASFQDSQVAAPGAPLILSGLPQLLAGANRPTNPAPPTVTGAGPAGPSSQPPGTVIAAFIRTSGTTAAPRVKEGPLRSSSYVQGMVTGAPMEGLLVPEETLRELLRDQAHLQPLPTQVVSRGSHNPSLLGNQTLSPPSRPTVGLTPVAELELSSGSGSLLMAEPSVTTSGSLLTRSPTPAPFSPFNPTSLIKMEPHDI
SPIB, sequence (Q01892 whole entry): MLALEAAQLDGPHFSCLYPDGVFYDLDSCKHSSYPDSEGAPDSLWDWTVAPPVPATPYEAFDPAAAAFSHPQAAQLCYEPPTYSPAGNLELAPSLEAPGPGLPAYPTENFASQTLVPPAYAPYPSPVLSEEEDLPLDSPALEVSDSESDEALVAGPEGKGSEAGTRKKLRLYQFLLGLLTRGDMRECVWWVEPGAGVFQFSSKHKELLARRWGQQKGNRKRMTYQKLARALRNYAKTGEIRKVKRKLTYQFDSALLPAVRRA
ETV5, sequence (P41161 whole entry): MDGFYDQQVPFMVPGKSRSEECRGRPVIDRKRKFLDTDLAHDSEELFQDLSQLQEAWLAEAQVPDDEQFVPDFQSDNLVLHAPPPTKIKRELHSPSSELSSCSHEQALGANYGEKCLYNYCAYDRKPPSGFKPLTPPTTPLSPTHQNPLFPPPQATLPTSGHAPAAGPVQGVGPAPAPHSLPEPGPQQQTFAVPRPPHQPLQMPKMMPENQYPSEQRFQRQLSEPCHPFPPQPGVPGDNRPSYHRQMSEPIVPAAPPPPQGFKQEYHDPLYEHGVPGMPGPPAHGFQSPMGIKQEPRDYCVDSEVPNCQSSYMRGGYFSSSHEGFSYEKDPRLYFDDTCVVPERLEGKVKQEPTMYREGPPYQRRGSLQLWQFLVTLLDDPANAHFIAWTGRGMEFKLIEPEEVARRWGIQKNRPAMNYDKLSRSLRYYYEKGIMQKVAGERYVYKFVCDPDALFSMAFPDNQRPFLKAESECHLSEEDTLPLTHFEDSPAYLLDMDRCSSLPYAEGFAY
HSF1, sequence (Q00613 whole entry): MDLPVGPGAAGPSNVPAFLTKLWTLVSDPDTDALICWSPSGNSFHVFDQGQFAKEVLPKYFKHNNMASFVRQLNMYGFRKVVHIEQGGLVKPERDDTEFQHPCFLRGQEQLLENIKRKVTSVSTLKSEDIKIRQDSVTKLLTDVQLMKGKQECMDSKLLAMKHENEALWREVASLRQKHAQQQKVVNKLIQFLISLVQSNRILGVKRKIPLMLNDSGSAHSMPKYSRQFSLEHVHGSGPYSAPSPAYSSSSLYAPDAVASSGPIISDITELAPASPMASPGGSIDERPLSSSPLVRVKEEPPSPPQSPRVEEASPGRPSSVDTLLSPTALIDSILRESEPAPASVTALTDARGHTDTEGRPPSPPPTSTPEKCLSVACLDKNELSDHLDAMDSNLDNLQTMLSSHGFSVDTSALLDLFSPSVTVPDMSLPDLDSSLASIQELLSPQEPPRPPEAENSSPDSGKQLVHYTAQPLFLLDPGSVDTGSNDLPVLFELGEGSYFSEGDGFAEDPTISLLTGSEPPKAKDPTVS

With CGAGCA, the binding signal is 1.17 fold enrichment (6-mer frequency, TF over GST control) in the assay with FLI1; 1.18 fold enrichment (6-mer frequency, TF over GST control) in the assay with ELK1; 1.18 fold enrichment (6-mer frequency, TF over GST control) in the assay with GABPA; 1.13 fold enrichment (6-mer frequency, TF over GST control) with ERG; 1.14 fold enrichment (6-mer frequency, TF over GST control) with ELF1; 1.05 fold enrichment (6-mer frequency, TF over GST control) in the assay with EHF. Further, the binding signal is 1.16 fold enrichment (6-mer frequency, TF over GST control) in the assay with SPIB; 1.14 fold enrichment (6-mer frequency, TF over GST control) in the assay with ELK3; 1.16 fold enrichment (6-mer frequency, TF over GST control) in the assay with FEV; 1.1 fold enrichment (6-mer frequency, TF over GST control) in the assay with ETV5; 1.38 fold enrichment (6-mer frequency, TF over GST control) with HSF1; 1.1 fold enrichment (6-mer frequency, TF over GST control) in the assay with SPIC. Moreover, the binding signal is 1.13 fold enrichment (6-mer frequency, TF over GST control) with ELF4; 1.17 fold enrichment (6-mer frequency, TF over GST control) in the assay with ELK4; 1.34 fold enrichment (6-mer frequency, TF over GST control) with ETV2; 1.29 fold enrichment (6-mer frequency, TF over GST control) with ELF3; 1.04 fold enrichment (6-mer frequency, TF over GST control) with CRX; 1.11 fold enrichment (6-mer frequency, TF over GST control) with ETV1.
